# Article PMC11006913
# Assays:
# Assay in all cases: PBM; 200 nM protein, PBS
# Settings in all cases: dsDNA, one strand shown
# HOXB9 [1] = target: HOXB9 (Homo sapiens, UniProt P17482 171-250, T197M)
# HOXC9 [2] = target: HOXC9 (Homo sapiens, UniProt P31274 178-260, K195R)
# HOXC10 [3] = target: HOXC10 (Homo sapiens, UniProt Q9NYD6 254-340)
# HOXB9 [4] = target: HOXB9 (Homo sapiens, UniProt P17482 171-250)
# HOXC9 [5] = target: HOXC9 (Homo sapiens, UniProt P31274 178-260)
# HOXD13 [6] = target: HOXD13 (Homo sapiens, UniProt P35453 263-343, T313R)
# HOXD13 (Homo sapiens, UniProt P35453 263-343, T313R), sequence (P35453 263-343 T313R): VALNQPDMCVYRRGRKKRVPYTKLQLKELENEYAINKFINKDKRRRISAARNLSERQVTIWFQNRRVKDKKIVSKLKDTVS
# HOXC9 [7] = target: HOXC9 (Homo sapiens, UniProt P31274 178-260, R193K)
# HOXC9 (Homo sapiens, UniProt P31274 178-260, R193K), sequence (P31274 178-260 R193K): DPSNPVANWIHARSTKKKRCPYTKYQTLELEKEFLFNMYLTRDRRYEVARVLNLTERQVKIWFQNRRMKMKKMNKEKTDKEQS
# HOXD13 [8] = target: HOXD13 (Homo sapiens, UniProt P35453 263-343)
# HOXD13 (Homo sapiens, UniProt P35453 263-343), sequence (P35453 263-343): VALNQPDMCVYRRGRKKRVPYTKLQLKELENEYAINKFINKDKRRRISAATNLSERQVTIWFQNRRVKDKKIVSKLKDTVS
# HOXC10 [9] = target: HOXC10 (Homo sapiens, UniProt Q9NYD6 254-340, K271E)
# HOXC10 (Homo sapiens, UniProt Q9NYD6 254-340, K271E), sequence (Q9NYD6 254-340 K271E): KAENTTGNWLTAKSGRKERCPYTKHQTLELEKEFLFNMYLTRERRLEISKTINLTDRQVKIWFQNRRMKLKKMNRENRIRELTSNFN
# HOXD13 [10] = target: HOXD13 (Homo sapiens, UniProt P35453 263-343, T313A)
# HOXD13 (Homo sapiens, UniProt P35453 263-343, T313A), sequence (P35453 263-343 T313A): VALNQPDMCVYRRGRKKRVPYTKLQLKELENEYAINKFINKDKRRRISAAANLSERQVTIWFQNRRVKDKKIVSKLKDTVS
# HOXB9 [11] = target: HOXB9 (Homo sapiens, UniProt P17482 171-250, R186Q)
# HOXB9 (Homo sapiens, UniProt P17482 171-250, R186Q), sequence (P17482 171-250 R186Q): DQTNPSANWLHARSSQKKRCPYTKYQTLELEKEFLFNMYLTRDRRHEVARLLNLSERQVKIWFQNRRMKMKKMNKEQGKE
# HOXC9 [12] = target: HOXC9 (Homo sapiens, UniProt P31274 178-260, R222W)
# HOXC9 (Homo sapiens, UniProt P31274 178-260, R222W), sequence (P31274 178-260 R222W): as the sequence (P31274 178-260 R193K) above, with K16R, R45W counted along it
# HOXA2 [13] = target: HOXA2 (Homo sapiens, UniProt O43364 129-215, R185T)
# HOXA2 (Homo sapiens, UniProt O43364 129-215, R185T), sequence (O43364 129-215 R185T): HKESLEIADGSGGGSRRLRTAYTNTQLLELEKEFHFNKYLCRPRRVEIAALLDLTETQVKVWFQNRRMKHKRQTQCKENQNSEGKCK
# HOXA2 [14] = target: HOXA2 (Homo sapiens, UniProt O43364 129-215, R185K)
# HOXA2 (Homo sapiens, UniProt O43364 129-215, R185K), sequence (O43364 129-215 R185K): as the sequence (O43364 129-215 R185T) above, with T57K counted along it
# HOXA2 [15] = target: HOXA2 (Homo sapiens, UniProt O43364 129-215, Y150S)
# HOXA2 (Homo sapiens, UniProt O43364 129-215, Y150S), sequence (O43364 129-215 Y150S): as the sequence (O43364 129-215 R185T) above, with Y22S, T57R counted along it
# HOXA2 [16] = target: HOXA2 (Homo sapiens, UniProt O43364 129-215)
# HOXA2 (Homo sapiens, UniProt O43364 129-215), sequence (O43364 129-215): as the sequence (O43364 129-215 R185T) above, with T57R counted along it
# ALX4 = ALX4 (Homo sapiens, UniProt Q9H161 200-286, Q225E)
# ALX4, sequence (Q9H161 200-286 Q225E): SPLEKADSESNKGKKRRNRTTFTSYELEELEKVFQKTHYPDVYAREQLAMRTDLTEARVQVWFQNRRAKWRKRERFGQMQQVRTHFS
# HOXB9 (Homo sapiens, UniProt P17482 171-250, T197M), sequence (P17482 171-250 T197M): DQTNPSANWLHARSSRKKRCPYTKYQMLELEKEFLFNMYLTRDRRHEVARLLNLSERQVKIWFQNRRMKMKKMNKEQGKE
# HOXB9 (Homo sapiens, UniProt P17482 171-250), sequence (P17482 171-250): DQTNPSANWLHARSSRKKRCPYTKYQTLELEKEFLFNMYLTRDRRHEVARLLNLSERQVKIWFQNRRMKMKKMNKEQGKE
# HOXC9 (Homo sapiens, UniProt P31274 178-260, K195R), sequence (P31274 178-260 K195R): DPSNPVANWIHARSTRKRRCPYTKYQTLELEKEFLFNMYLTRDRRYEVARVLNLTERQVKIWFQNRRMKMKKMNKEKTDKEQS
# HOXC10 (Homo sapiens, UniProt Q9NYD6 254-340), sequence (Q9NYD6 254-340): as the sequence (Q9NYD6 254-340 K271E) above, with E18K counted along it
# HOXC9 (Homo sapiens, UniProt P31274 178-260), sequence (P31274 178-260): as the sequence (P31274 178-260 R193K) above, with K16R counted along it
Sequence,binding signal (HOXB9 [1]),binding signal (HOXC9 [2]),binding signal (HOXC10 [3]),binding signal (HOXB9 [4]),binding signal (HOXC9 [5]),binding signal (HOXD13 [6]),binding signal (HOXC9 [7]),binding signal (HOXD13 [8]),binding signal (HOXC10 [9]),binding signal (HOXD13 [10]),binding signal (HOXB9 [11]),binding signal (HOXC9 [12]),binding signal (HOXA2 [13]),binding signal (HOXA2 [14]),binding signal (HOXA2 [15]),binding signal (HOXA2 [16]),binding signal (ALX4)
CATAAAAG,"9.76 upbm affinity estimate (log intensity, higher = more binding, comparable within an allelic series)","12.6 upbm affinity estimate (log intensity, higher = more binding, comparable within an allelic series)","12.4 upbm affinity estimate (log intensity, higher = more binding, comparable within an allelic series)","12 upbm affinity estimate (log intensity, higher = more binding, comparable within an allelic series)","12.8 upbm affinity estimate (log intensity, higher = more binding, comparable within an allelic series)","10.7 upbm affinity estimate (log intensity, higher = more binding, comparable within an allelic series)","12.7 upbm affinity estimate (log intensity, higher = more binding, comparable within an allelic series)","11.8 upbm affinity estimate (log intensity, higher = more binding, comparable within an allelic series)","11.8 upbm affinity estimate (log intensity, higher = more binding, comparable within an allelic series)","11.6 upbm affinity estimate (log intensity, higher = more binding, comparable within an allelic series)","11.7 upbm affinity estimate (log intensity, higher = more binding, comparable within an allelic series)","11.2 upbm affinity estimate (log intensity, higher = more binding, comparable within an allelic series)",–,–,–,–,–
GTCGTAAA,"9.95 upbm affinity estimate (log intensity, higher = more binding, comparable within an allelic series)","13.1 upbm affinity estimate (log intensity, higher = more binding, comparable within an allelic series)","13.2 upbm affinity estimate (log intensity, higher = more binding, comparable within an allelic series)","12.6 upbm affinity estimate (log intensity, higher = more binding, comparable within an allelic series)","13.3 upbm affinity estimate (log intensity, higher = more binding, comparable within an allelic series)","10.9 upbm affinity estimate (log intensity, higher = more binding, comparable within an allelic series)","13 upbm affinity estimate (log intensity, higher = more binding, comparable within an allelic series)","12.3 upbm affinity estimate (log intensity, higher = more binding, comparable within an allelic series)","12.7 upbm affinity estimate (log intensity, higher = more binding, comparable within an allelic series)","11.9 upbm affinity estimate (log intensity, higher = more binding, comparable within an allelic series)","11.9 upbm affinity estimate (log intensity, higher = more binding, comparable within an allelic series)","11 upbm affinity estimate (log intensity, higher = more binding, comparable within an allelic series)",–,–,–,–,–
GCTATAAA,"9.72 upbm affinity estimate (log intensity, higher = more binding, comparable within an allelic series)","12.7 upbm affinity estimate (log intensity, higher = more binding, comparable within an allelic series)","12.2 upbm affinity estimate (log intensity, higher = more binding, comparable within an allelic series)","12 upbm affinity estimate (log intensity, higher = more binding, comparable within an allelic series)","12.8 upbm affinity estimate (log intensity, higher = more binding, comparable within an allelic series)","10.9 upbm affinity estimate (log intensity, higher = more binding, comparable within an allelic series)","12.7 upbm affinity estimate (log intensity, higher = more binding, comparable within an allelic series)","12 upbm affinity estimate (log intensity, higher = more binding, comparable within an allelic series)","11.4 upbm affinity estimate (log intensity, higher = more binding, comparable within an allelic series)","11.7 upbm affinity estimate (log intensity, higher = more binding, comparable within an allelic series)","11.7 upbm affinity estimate (log intensity, higher = more binding, comparable within an allelic series)","11 upbm affinity estimate (log intensity, higher = more binding, comparable within an allelic series)",–,–,–,–,–
CATAAAAA,"9.93 upbm affinity estimate (log intensity, higher = more binding, comparable within an allelic series)","12.8 upbm affinity estimate (log intensity, higher = more binding, comparable within an allelic series)","12.6 upbm affinity estimate (log intensity, higher = more binding, comparable within an allelic series)","12.4 upbm affinity estimate (log intensity, higher = more binding, comparable within an allelic series)","13 upbm affinity estimate (log intensity, higher = more binding, comparable within an allelic series)","10.7 upbm affinity estimate (log intensity, higher = more binding, comparable within an allelic series)","13 upbm affinity estimate (log intensity, higher = more binding, comparable within an allelic series)","11.8 upbm affinity estimate (log intensity, higher = more binding, comparable within an allelic series)","12 upbm affinity estimate (log intensity, higher = more binding, comparable within an allelic series)","11.6 upbm affinity estimate (log intensity, higher = more binding, comparable within an allelic series)","12 upbm affinity estimate (log intensity, higher = more binding, comparable within an allelic series)","11.4 upbm affinity estimate (log intensity, higher = more binding, comparable within an allelic series)",–,–,–,–,–
CCTAGGGC,"8.55 upbm affinity estimate (log intensity, higher = more binding, comparable within an allelic series)","9.6 upbm affinity estimate (log intensity, higher = more binding, comparable within an allelic series)",–,"8.37 upbm affinity estimate (log intensity, higher = more binding, comparable within an allelic series)","9.6 upbm affinity estimate (log intensity, higher = more binding, comparable within an allelic series)",–,"9.53 upbm affinity estimate (log intensity, higher = more binding, comparable within an allelic series)",–,–,–,"8.47 upbm affinity estimate (log intensity, higher = more binding, comparable within an allelic series)","9.68 upbm affinity estimate (log intensity, higher = more binding, comparable within an allelic series)","6.96 upbm affinity estimate (log intensity, higher = more binding, comparable within an allelic series)","10.4 upbm affinity estimate (log intensity, higher = more binding, comparable within an allelic series)","10.4 upbm affinity estimate (log intensity, higher = more binding, comparable within an allelic series)","6.98 upbm affinity estimate (log intensity, higher = more binding, comparable within an allelic series)",–
AATAAAAA,"9.88 upbm affinity estimate (log intensity, higher = more binding, comparable within an allelic series)","12.5 upbm affinity estimate (log intensity, higher = more binding, comparable within an allelic series)","12.4 upbm affinity estimate (log intensity, higher = more binding, comparable within an allelic series)","11.9 upbm affinity estimate (log intensity, higher = more binding, comparable within an allelic series)","12.6 upbm affinity estimate (log intensity, higher = more binding, comparable within an allelic series)",–,"12.5 upbm affinity estimate (log intensity, higher = more binding, comparable within an allelic series)",–,"11.9 upbm affinity estimate (log intensity, higher = more binding, comparable within an allelic series)",–,"11.6 upbm affinity estimate (log intensity, higher = more binding, comparable within an allelic series)","11.2 upbm affinity estimate (log intensity, higher = more binding, comparable within an allelic series)",–,–,–,–,"10.9 upbm affinity estimate (log intensity, higher = more binding, comparable within an allelic series)"
ATCGTTAA,"9.99 upbm affinity estimate (log intensity, higher = more binding, comparable within an allelic series)","12.5 upbm affinity estimate (log intensity, higher = more binding, comparable within an allelic series)","12.4 upbm affinity estimate (log intensity, higher = more binding, comparable within an allelic series)",–,"12.6 upbm affinity estimate (log intensity, higher = more binding, comparable within an allelic series)",–,"12.5 upbm affinity estimate (log intensity, higher = more binding, comparable within an allelic series)",–,"12.1 upbm affinity estimate (log intensity, higher = more binding, comparable within an allelic series)",–,–,"10.7 upbm affinity estimate (log intensity, higher = more binding, comparable within an allelic series)",–,"13.1 upbm affinity estimate (log intensity, higher = more binding, comparable within an allelic series)",–,–,–
